Test results from the supplement of paper PMC3545927.
Some of the results follow. The hit rate among all sequences tested is not known here.

B1: HC1465 (peptide)
chain: CASSYGFQYSAGNASASA
B2: HC1926 (peptide)
chain: CATTPCSGSMAGNASASA
B3: HC1588 (peptide)
chain: CAARDQLEQAAGNASASA
B4: HC804 (peptide)
chain: CATGSPITYSAGNASASA
B5: FS-831 (peptide)
chain: CANAHRDKKSAGNASASA
B6: FS-1343 (peptide)
chain: CAIFSRCARSAGNASASA
B7: FS-802 (peptide)
chain: CAIFSRVKKSAGNASASA
B8: FS-1376 (peptide)
chain: CAMIHRFWKSAGNASASA
B9: FS-1485 (peptide)
chain: CASFDRKKKSAGNASASA
B10: FS-39 (peptide)
chain: CAKGSRRKKSAGNASASA
B11: FS-1358 (peptide)
chain: CALKHRVKKSAGNASASA
B12: FS-736 (peptide)
chain: CAVPPRRKKSAGNASASA
B13: HC2444 (peptide)
chain: CAEIEVPCHRAGNASASA
B14: HC603 (peptide)
chain: CAVFDITKLLAGNASASA
B15: FS-600 (peptide)
chain: CAKAARAKKIAGNASASA
B16: HC1073 (peptide)
chain: CAAATAFVGAAGNASASA
B17: HC1060 (peptide)
chain: CASPLTTSQTAGNASASA
B18: FS-176 (peptide)
chain: CALKARRKKSAGNASASA
B19: FS-1651 (peptide)
chain: CARLYREKKSAGNASASA
B20: HC1140 (peptide)
chain: CARLHQWISSAGNASASA
B21: FS-414 (peptide)
chain: CAEPGREKKSAGNASASA
B22: FS-803 (peptide)
chain: CAIKCRTKKSAGNASASA
B23: FS-717 (peptide)
chain: CASFARIKKWAGNASASA
B24: FS-157 (peptide)
chain: CAEPKRIKKSAGNASASA
B25: FS-615 (peptide)
chain: CALSNRTMKSAGNASASA
B26: FS-413 (peptide)
chain: CAEKARKGKSAGNASASA
B27: HC2339 (peptide)
chain: CAEPPCHRPSAGNASASA
B28: FS-829 (peptide)
chain: CAMLYRHKKSAGNASASA
B29: HC1458 (peptide)
chain: CALYDVVTKLAGNASASA
B30: HC1948 (peptide)
chain: CAWCTTPCSGAGNASASA
B31: HC2352 (peptide)
chain: CAEVECHRPSAGNASASA
B32: HC2427 (peptide)
chain: CAFREVPCHRAGNASASA
B33: HC387 (peptide)
chain: CAPERLASCRAGNASASA
B34: HC2017 (peptide)
chain: CAVSCCSMSYAGNASASA
B35: NG1 (peptide)
chain: CASSNQLQRRAGNASASA
B36: FS-743 (peptide)
chain: CAAISRRQRRAGNASASA
B37: FS-434 (peptide)
chain: CAGSHRRQRRAGNASASA
B38: FS-45 (peptide)
chain: CAKRSRDARRAGNASASA
B39: HC1581 (peptide)
chain: CAARMILMTHAGNASASA
B40: HC931 (peptide)
chain: CAAYMNTPGLAGNASASA
B41: HC1719 (peptide)
chain: CAMEPCSQHLAGNASASA
B42: EK1 (peptide)
chain: CAGDDDDKAGAGNASASA

Molecular target: furin, P09958
Sequence (P09958 whole entry): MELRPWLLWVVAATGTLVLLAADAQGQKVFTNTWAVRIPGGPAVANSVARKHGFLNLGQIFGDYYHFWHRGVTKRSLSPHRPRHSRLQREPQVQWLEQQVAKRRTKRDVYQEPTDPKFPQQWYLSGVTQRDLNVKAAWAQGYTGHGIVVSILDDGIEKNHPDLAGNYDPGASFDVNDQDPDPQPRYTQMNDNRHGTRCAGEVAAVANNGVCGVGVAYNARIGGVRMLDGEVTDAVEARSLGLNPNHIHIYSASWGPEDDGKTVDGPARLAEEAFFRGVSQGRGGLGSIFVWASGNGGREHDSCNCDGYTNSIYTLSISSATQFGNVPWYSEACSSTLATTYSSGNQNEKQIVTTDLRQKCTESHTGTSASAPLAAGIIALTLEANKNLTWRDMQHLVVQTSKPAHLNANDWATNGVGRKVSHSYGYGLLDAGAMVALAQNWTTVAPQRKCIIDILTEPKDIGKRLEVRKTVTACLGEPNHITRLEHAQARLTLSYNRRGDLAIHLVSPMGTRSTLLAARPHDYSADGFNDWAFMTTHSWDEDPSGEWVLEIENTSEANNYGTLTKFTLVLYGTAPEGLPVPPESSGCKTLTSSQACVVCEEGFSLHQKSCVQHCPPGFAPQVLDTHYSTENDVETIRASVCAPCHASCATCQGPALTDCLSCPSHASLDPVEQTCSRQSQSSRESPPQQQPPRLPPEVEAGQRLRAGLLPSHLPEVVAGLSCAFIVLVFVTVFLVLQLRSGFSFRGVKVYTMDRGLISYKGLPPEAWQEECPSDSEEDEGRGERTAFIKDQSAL
Assay: furin cleavage Z-score vs untreated control; higher = more cleavage, active = 3.5 or more, inactive = 1 or less, 8 variable residues between constant flanks
Outline: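 Purified furin cleaved 8-mer peptides that were fused to a cDNA oligonucleotide and held on magnetic beads by their N-terminus. Each 0.01 ml reaction used a 1:10 enzyme:substrate ratio in 50 mM HEPES pH 7.5 with CaCl2 and NaCl and ran 7.5, 15 or 30 min. Released DNA was adapter-tagged by PCR and sequenced, and read counts gave abundance. The cleavage Z-score came from log counts against furin-free reactions, lowess-adjusted and scaled by median absolute deviation.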

Sequence | furin cleavage Z-score (7.5 min) | furin cleavage Z-score (15 min) | furin cleavage Z-score (30 min)
B1 | 1.75 | 0.0331 (inactive) | -0.209 (inactive)
B2 | -0.191 (inactive) | 0.357 (inactive) | -1.65 (inactive)
B3 | 1.26 | 0.408 (inactive) | -0.23 (inactive)
B4 | -0.202 (inactive) | -0.337 (inactive) | -0.568 (inactive)
B5 | -0.25 (inactive) | -0.94 (inactive) | -2.16 (inactive)
B6 | 0.568 (inactive) | 0.619 (inactive) | 1.19
B7 | 3.99 (active) | 2.87 | 3.95 (active)
B8 | 0.282 (inactive) | -1.21 (inactive) | -1.26 (inactive)
B9 | -0.34 (inactive) | -0.366 (inactive) | -0.05 (inactive)
B10 | 5.36 (active) | 4.72 (active) | 4.1 (active)
B11 | 8.56 (active) | 10.2 (active) | 8.6 (active)
B12 | 3.36 | 2.71 | 4.45 (active)
B13 | 1.1 | 1.09 | 0.798 (inactive)
B14 | 0.928 (inactive) | -0.333 (inactive) | 0.0832 (inactive)
B15 | -0.438 (inactive) | -0.00567 (inactive) | -0.411 (inactive)
B16 | -1.28 (inactive) | -0.663 (inactive) | -0.282 (inactive)
B17 | 0.0213 (inactive) | -0.739 (inactive) | 0.362 (inactive)
B18 | 7.34 (active) | 8.84 (active) | 7.56 (active)
B19 | 0.828 (inactive) | 2.77 | 3.88 (active)
B20 | 0.126 (inactive) | -1.75 (inactive) | -1.83 (inactive)
B21 | -0.759 (inactive) | 0.432 (inactive) | -0.848 (inactive)

Sequence | furin cleavage Z-score (7.5 min) | furin cleavage Z-score (15 min) | furin cleavage Z-score (30 min)
B22 | 1.77 | 4.04 (active) | 3.26
B23 | -0.31 (inactive) | -0.161 (inactive) | 1.88
B24 | 3.63 (active) | 4.2 (active) | 3.26
B25 | 1.04 | -0.454 (inactive) | 0.561 (inactive)
B26 | -1.2 (inactive) | -1.61 (inactive) | -0.85 (inactive)
B27 | 0.111 (inactive) | -0.455 (inactive) | -0.0572 (inactive)
B28 | 0.949 (inactive) | 1.65 | 1.42
B29 | 0.188 (inactive) | 0.0294 (inactive) | -0.805 (inactive)
B30 | 1.23 | 0.244 (inactive) | 1.72
B31 | 1.1 | 0.203 (inactive) | 0.236 (inactive)
B32 | 0.22 (inactive) | 0.297 (inactive) | 0.623 (inactive)
B33 | -0.263 (inactive) | 0.599 (inactive) | 1.53
B34 | 0.592 (inactive) | -0.576 (inactive) | 1.57
B35 | 0.397 (inactive) | 2.01 | -0.568 (inactive)
B36 | 6.03 (active) | 8.53 (active) | 7.79 (active)
B37 | 9.09 (active) | 10.6 (active) | 8.98 (active)
B38 | 1.61 | -0.052 (inactive) | 2.16
B39 | -0.255 (inactive) | -1.76 (inactive) | -1.15 (inactive)
B40 | -0.513 (inactive) | -1.08 (inactive) | 0.157 (inactive)
B41 | 2.46 | 0.794 (inactive) | 2.77
B42 | -2.21 (inactive) | -1.96 (inactive) | 0.274 (inactive)
